High-throughput results (PubChem)
Anthrax LF inh2: anthrax lethal factor protease inhibition | P15917 | multiplex microsphere protease cleavage assay, LF | AID 588501 | inhibition, % at 10 µM | hit rate 0.12% among 360,000; note: plate controls were buffer without enzyme for full effect and enzyme alone for no effect
BoNT-A LC inh2: blocks Botulinum neurotoxin A light chain protease; inhibition, % at 10 µM; hit rate 0.17% among 360,000; multiplex microsphere protease substrate cleavage, flow cytometry; AID 588499; note: plate controls were buffer without enzyme for full effect and enzyme alone for no effect
Autofluor counter: counter-screen for toxin protease inhibitors: compound fluorescence; compound autofluorescence counterscreen, microsphere flow cytometry; active compounds read high; fluorescence intensity (no concentration beside the values); hit rate 3.1% among 360,000; in the data active = fluorescence intensity above about 16000; inconclusive = no clear call, values can overlap the other calls
BoNT F protease: blocks Botulinum neurotoxin F light chain protease; Multiplex microsphere protease cleavage assay, flow cytometry; inhibition, % at 10 µM; hit rate 0.22% among 360,000; AID 588497; in the data active = inhibition above about 35%, passing the limit was not always enough; inconclusive = no clear call, values can overlap the other calls; note: plate controls were buffer without enzyme for full effect and enzyme alone for no effect
* marks the source's active call; other numbers are inactive results; ? = inconclusive. Compounds with a hit are over-represented: about 3.5% of the library has one in this group of screens. Cut-off read from the data, not from the text of the source, unless noted: active = inhibition above about 30%; inconclusive = no clear call, values can overlap the other calls; inactive = below that.

SMILES	Anthrax LF inh2	BoNT-A LC inh2	Autofluor counter	BoNT F protease
CCOc1ccc(C(=O)Nc2ccccc2-c2ccccc2)cc1Cl	-7.2	6.5	17980*	6.0
CCSc1nc2ccccc2n1C(=O)c1ccc(S(=O)(=O)N2CCCCC2)cc1	-1.9	-3.0	20953*	-3.9
COC(=O)c1ccc2ccn(CC(=O)NC3CCCCC3)c2c1	-1.6	-0.6	4051	?
CCOC(=O)C1=CCN(S(=O)(=O)c2ccc(C)cc2)C1c1ccc(CC)cc1 (centres undefined)	-8.8	-0.6	4676	-7.8
Cc1ccccc1OCC(O)Cn1c(=N)n(Cc2ccccc2)c2ccccc21 (centres undefined)	-3.4	0.1	4759	-3.9
CC(C)C[C@H]1CN([C@@H](CC(C)C)CN2CCCC2CN2C(=S)NC[C@@H]2Cc2ccccc2)C(=S)N1CCc1ccccc1 (some centres undefined)	-9.2	-0.3	5913	-11.0
COc1cccc(NC(=O)C2(C)CCN2C(=O)CC2CC2)c1 (centres undefined)	1.8	0.7	3457	3.4
CCOC(=O)[C@@H](NC(=O)/C=C/[C@H]1O[C@@H](n2cc(C)c(=O)[nH]c2=O)C[C@@H]1O)C(C)C	-6.0	-0.4	5757	-1.8
COc1cc(OC)cc(C(=O)Nc2cccc(C(C)=O)c2)c1	-2.6	1.4	22501*	-1.2
CCN1/C(=C\C(=S)Nc2ccccc2)Sc2ccccc21	-5.0	39.1*	3324	-44.8
CCOC(=O)N1CCN(C(=O)CN(Cc2ccc(Cl)cc2)S(=O)(=O)c2ccccc2)CC1	-1.9	-0.8	24155*	-3.6
O=C(O)CCC(=O)Nc1ccc(Oc2ncnc3cc(Cl)ccc23)nc1	?	8.9	3429	40.2*
O=C(Nc1ccon1)c1ccccc1Cl	2.7	0.3	8322	3.7
Nn1cnnc1SCC(=O)N1CCc2ccccc2C1	-5.8	-0.3	6472	-0.8
CCCCOCCCNS(=O)(=O)c1ccccc1	-3.0	-1.3	7983	-24.8
Cc1ccccc1-n1c(=O)cc(N2CCc3ccccc3C2)[nH]c1=O	-15.2	8.5	19487*	11.0
CC(=O)c1ccc(S(=O)(=O)NCCC(=O)OCC(=O)N(Cc2ccccc2)C(C)(C)C)cc1	-3.9	0.1	3397	-2.9
CCN(C1CCCCC1)S(=O)(=O)c1ccc(C(=O)O)cc1	-1.8	-0.3	23470*	-1.7
COc1ccc(N=C2SC(CC(=O)Nc3ccc(OC)cc3OC)C(=O)N2C)cc1 (centres undefined)	-2.5	3.2	20859*	4.7
O=C(ON=C1CCN(c2ccc([N+](=O)[O-])cc2)CC1)c1ccccc1	1.8	?	19501*	0.9
COc1ccc(/C=C/C(=O)Nc2ccccc2C(=O)N2CCCC2)cc1	0.8	0.2	8637	2.3
CC(C)N1C(=O)NC2NC(=O)N(C(C)C)C21 (centres undefined)	-1.5	-0.2	6007	-0.5
O=C(CSCc1ccc(F)cc1)N1CCN(c2ccc(F)cc2)CC1	-1.4	0.9	10897	2.4
COc1cccc(CNc2cccc3cccnc23)c1O	-7.8	-3.0	16704*	-9.5
COc1ccc(-c2c(-c3ccc4c(c3)OCO4)c3ccccc3n2C)cc1	-2.8	-0.4	4142	-0.5
SMILES	Anthrax LF inh2	BoNT-A LC inh2	Autofluor counter	BoNT F protease
CCn1c(C)cc(C)c(C#N)c1=O	-4.4	-0.9	3606	-4.2
CCCCCC(=O)N1C[C@@H](n2cc(C3CC3)nn2)[C@H](O)C[C@@H]1c1ccc(C)cc1	-2.8	0.3	3592	4.9
S=c1[nH]c2ncccc2o1	1.0	-0.5	22317*	1.5
COC(=O)c1c(NC(=O)C2CC=CCC2C(=O)O)sc(C)c1C (centres undefined)	3.3	?	22701*	0.8
O=C(Cn1nc(Cl)nc1Cl)c1cc2ccccc2oc1=O	-2.2	1.4	16246*	2.5
CC(C)(C)c1nc(CN2CCOCC2)ccc1O	-2.5	2.2	21380*	2.5
Cc1ccc(S(=O)(=O)NC(=O)Nc2ccccc2)cc1	-4.9	-0.1	4093	1.5
CN(C)C(=O)CSc1nnc([C@@H](N)Cc2ccccc2)o1	-3.4	-1.0	22809*	-2.9
CSc1ccccc1NC(=O)Nc1cccc(Cl)c1Cl	1.1	0.0	20444*	-0.1
O=C(c1csc2ccccc12)N1CCN(c2ccccn2)CC1	-1.6	1.3	2383	0.8
CCOC(=O)Cc1csc(NC(=O)COc2ccccc2)n1	-2.0	-1.8	22960*	-2.8
CC(C)CC(NC(=O)OC(C)(C)C)C(=O)O (centres undefined)	-4.4	-0.4	4655	-3.3
CC(C(=O)NC1CCCC1)N1C(=O)c2cccc3cccc1c23 (centres undefined)	-0.1	-3.4	?	-11.1
